High-throughput results as filed in PubChem.
SARS PLP yeast: blocks SARS-CoV papain-like protease in a yeast assay; S. cerevisiae expressing SARS-CoV PLpro, growth rescue; Potency, µM (highest dose often 32.9 µM), without a hit: at the top dose activity, positive = growth rescue, most hits filed as activators; AID 485353; actives 0.19% (n = 330,000); calls by dose curve; also: 0% is about no effect; nearly all actives have a fitted effect of over 55% in size
RE007 growth inh: less growth of the S. pombe RE007 Vpr strain; S. pombe RE007 Vpr strain, BacTiter-Glo ATP luminescence, 24 h; Potency, µM (series often up to 92.2 µM), for the others: at the top dose activity change, negative = less growth, actives largely listed as inhibitors; actives 0.21% (n = 360,000); AID 651644; active = well fitted falling curve with a large enough effect; inconclusive = small, poorly fitted or top-dose-only effect; inactive = no such curve, though single readings can be large or run the other way; also: % is scaled to controls: 0 for no effect and ±100 for the full control effect; nearly all actives have a fitted effect of over 50% in size
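Fission yeast RE007 carrying one integrated HIV-1 vpr copy, seeded at OD 0.01 in PMG+AL medium with 23 nL pinned compound. Grown 24 h at 30 degrees; viability read by BacTiter-Glo luminescence after 5 min.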
AmpC detergent: blocks E. coli AmpC beta-lactamase in detergent assay; actives 0.041% (n = 370,000); AmpC hydrolysis of nitrocefin, absorbance 480 nm, 0.01% Triton; P00811; Potency, µM (highest dose often 114 µM), for inactives: at the top dose activity change, negative = inhibition, usual class: inhibitors;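 also: 0% = no-compound wells and -100% = no-enzyme wells; nearly all actives have a fitted effect of over 25% in size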
Target sequence (P00811 whole entry, looked up): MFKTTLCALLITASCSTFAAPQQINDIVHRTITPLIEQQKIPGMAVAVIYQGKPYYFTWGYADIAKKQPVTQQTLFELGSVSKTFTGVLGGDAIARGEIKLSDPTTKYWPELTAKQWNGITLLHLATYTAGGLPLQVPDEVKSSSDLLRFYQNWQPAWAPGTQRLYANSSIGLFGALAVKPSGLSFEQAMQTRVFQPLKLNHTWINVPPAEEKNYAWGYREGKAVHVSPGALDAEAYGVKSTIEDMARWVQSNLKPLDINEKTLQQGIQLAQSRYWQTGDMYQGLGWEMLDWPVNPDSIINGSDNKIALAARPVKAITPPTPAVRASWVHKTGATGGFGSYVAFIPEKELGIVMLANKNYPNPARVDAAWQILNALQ
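20 mM phosphate pH 7.0 + 0.01% (detergent screen) or 0.0001% Triton X-100; 5.3 nM AmpC reagent; cpd preinc 15 min RT; nitrocefin (800 uM stock) to start; A480 q20 s × 4 min; Activity was normalised to no-enzyme and no-compound control wells.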
TbPYK inhibitor: T. brucei pyruvate kinase inhibition | Q57TT1 | TbPYK enzyme, Kinase-Glo Plus ATP luminescence, 45 min | Potency, µM (top dose mostly 76.8 µM), for inactives: at the highest dose activity, negative = inhibition, most hits filed as inhibitors | actives 0.12% (n = 410,000) | AID 624173; also: % is scaled to controls: 0 for no effect and ±100 for the full control effect; nearly all actives have a fitted effect of over 50% in size
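Readout: single end-point luminescence (Kinase-Glo Plus, 10 min). Reaction conditions were TbPYK/substrate plus 130 uM ADP, 45 min at RT, pH 7.2 TEA buffer. No-enzyme wells served as controls, and data were normalized before concentration-response fitting.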
Sm TGR block: inhibitors of Schistosoma mansoni thioredoxin glutathione reductase | AID 485364 | Potency, µM (highest dose often 114 µM), inactives show at the highest dose activity change, negative = inhibition, actives largely listed as inhibitors | purified TGR, DTNB reduction, TNB absorbance 405 nm | actives 3% (n = 360,000); also: % is scaled to controls: 0 for no effect and ±100 for the full control effect; nearly all actives have a fitted effect of over 60% in size
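Kinetic colorimetric format: TGR-catalysed, NADPH-driven DTNB reduction monitored via TNB absorbance. Enzyme dispensed at 20 nM; compound exposure 15 min at room temperature before reaction start.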
AmpC inh no detg: AmpC beta-lactamase inhibition without detergent; AID 485341; actives 0.52% (n = 330,000); AmpC nitrocefin hydrolysis, absorbance 480 nm, 0.0001% Triton; Potency, µM (top dose mostly 57.1 µM), for the others: at the highest dose activity change, negative = inhibition, usual class: inhibitors; P00811;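 also: plate controls were no compound for no effect and no enzyme for full effect; nearly all actives have a fitted effect of over 20% in size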
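AmpC (5.3 nM in the dispensed reagent) in 20 mM phosphate pH 7.0 with 0.01% (detergent screen) or 0.0001% Triton X-100 was preincubated with compounds for 15 min at room temperature. Nitrocefin was then added from an 800 uM solution, and hydrolysis was followed at 480 nm.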
* hit, by the source's call; ? = inconclusive; . = no result shown. A selection: hits, their analogues and other compounds. The true share with any hit is near 3.3%. Unless noted, calls follow the shape of the dose curve; as a rule, active = well fitted curve in the direction sought with a large enough effect; inconclusive = small, poorly fitted or top-dose-only effect, or another doubt; inactive = no such curve, though single readings can be large; an effect the other way counts as inactive or inconclusive. Potency is read from the fitted curve at half-maximal effect.

SMILES	SARS PLP yeast	RE007 growth inh	AmpC detergent	TbPYK inhibitor	Sm TGR block	AmpC inh no detg
CC(=O)c1cccc(NC(=O)c2sc(-n3nc(C)c(Cc4ccccc4)c3C)nc2C)c1	.	.	20%	-9%	7%	.
O=C(NCCSCc1ccco1)c1ccc(=O)[nH]c1	1%	9%	-4%	-6%	35µM*	-19%
COc1cc(/C=N/n2c(C3CCCCC3)n[nH]c2=S)cc(Br)c1O	-2%	4%	7%	7.9µM*	-12%	-34%
COc1ccc2c(c1)CC1(CN2C)C(=O)NC(=O)N(CCc2ccccc2)C1=O (stereo not given)	4%	14%	-12%	-9%	40µM*	-37%
CCN(CC)S(=O)(=O)c1ccc2c(c1)N(CC(=O)N1CCN(c3cccc(C(F)(F)F)c3)CC1)C(=O)CO2	.	.	-9%	2%	1%	.
CC(=NNC(=S)N1CC2CCC(CC2)C1)c1cccc(C)n1	.	?	.	-19%	.	.
O=C(CSc1nc2c([nH]c3ccccc32)c(=O)n1-c1ccccc1F)Nc1cccc(C(F)(F)F)c1	.	.	5%	-6%	-5%	.
C/C(=N\O)C(=O)C(CN1CCCCC1)CN1CCCCC1	1%	-4%	4%	?	1.8µM*	-7%
Cc1ccccc1C(=O)NC(=S)NCc1ccccc1	15%	-1%	?	0%	22µM*	-33%
COc1ccc(Br)cc1C1C(C(=O)Nc2ccc(C)cc2C)=C(C)Nc2ncnn21 (stereo not given)	.	.	2%	-1%	-3%	.
Cc1cc(O)cc(=O)n1Cc1ccco1	2%	-1%	-9%	1%	0%	-24%
CNC(=O)CSc1nc2nc(C)cc(C)n2n1	4%	2%	-15%	1%	7%	-12%
COc1cccc(C2CC(=O)N3CN(c4ccccc4F)CSC3=C2C#N)c1 (stereo not given)	-1%	-18%	?	3.5µM*	35µM*	-42%
CCOc1cc2c3c(c1)C1(C(=O)N3C(C)(C)CC2C)C(C#N)=C(N)N2C(=C1C#N)Nc1ccccc12 (stereo not given)	-11%	-10%	1%	-1%	-2%	13µM*
Clc1cccc(N2CCN(c3ncnc4c3nc3n4CCCCC3)CC2)c1	.	.	19%	0%	-12%	.
COc1ccc(C(=O)OCC(=O)NCc2ccco2)cc1OC	-11%	-3%	?	4%	35µM*	-11%
CCN1/C(=N\N)c2cccc3cccc1c23	-2%	-22%	-2%	-24%	22µM*	-16%
COc1ccc(NC(=O)CCCN2C(=O)/C(=C\c3ccco3)SC2=S)cc1	-18%	3%	6%	-19%	-8%	-32%
CS(=O)c1ccccc1O (stereo not given)	1%	12%	-14%	-3%	-1%	-16%
COc1ccc(CNC(=S)Nc2ccccc2-c2ccccc2)cc1	-11%	.	-9%	.	3%	-37%
CCC1=NN2C(=N)/C(=C\c3ccc(SCc4ccco4)o3)C(=O)N=C2S1	3%	-9%	?	-13%	50µM*	-32%
Cc1cc(C)c(S(=O)(=O)NCC(c2ccco2)S(=O)(=O)c2ccccc2)c(C)c1 (stereo not given)	.	.	11%	1%	18µM*	.
O=S(=O)(Nc1cccc(-c2nc3cccnc3s2)c1)c1ccc2c(c1)OCCO2	-5%	-1%	?	3%	-2%	3.2µM*
O=C(c1cc(-c2ccco2)nc2ccccc12)N1CCN(Cc2ccccc2)CC1	-2%	-4%	5%	1%	14µM*	27%
